# Source: PubChem BioAssay
# FLuc counter: inhibits or activates purified firefly luciferase, miR-21 counter-screen | purified FLuc, Km substrates, luminescence inhibition | Potency, µM (top dose mostly 57.5 µM), without a hit: at the highest dose activity change, negative = inhibition, most hits filed as inhibitors | 360,000 compounds, 6.9% hits;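 further: plate controls were vehicle for no effect and reference inhibitor for full effect; nearly all actives have a fitted effect of over 55% in size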
# Target sequence (P08659 whole entry, looked up): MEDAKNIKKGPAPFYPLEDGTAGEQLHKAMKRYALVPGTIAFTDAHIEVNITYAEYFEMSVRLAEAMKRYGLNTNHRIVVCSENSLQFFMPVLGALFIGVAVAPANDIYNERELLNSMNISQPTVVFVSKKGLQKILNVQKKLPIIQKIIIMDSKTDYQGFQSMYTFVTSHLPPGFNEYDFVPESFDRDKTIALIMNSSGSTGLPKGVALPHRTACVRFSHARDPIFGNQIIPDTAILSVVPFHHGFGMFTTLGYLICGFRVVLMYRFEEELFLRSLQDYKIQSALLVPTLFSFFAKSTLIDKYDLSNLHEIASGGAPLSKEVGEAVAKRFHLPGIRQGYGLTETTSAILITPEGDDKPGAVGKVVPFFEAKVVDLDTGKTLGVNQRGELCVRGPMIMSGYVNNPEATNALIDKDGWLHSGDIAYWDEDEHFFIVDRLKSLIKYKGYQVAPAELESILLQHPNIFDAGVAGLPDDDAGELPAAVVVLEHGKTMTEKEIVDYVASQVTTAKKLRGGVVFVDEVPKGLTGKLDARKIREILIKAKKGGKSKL
#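 Biochemical qHTS of compounds, final roughly 60 µM downward over six points, against 10 nM purified firefly luciferase using Km concentrations of substrates (10 uM D-luciferin, 10 uM ATP) in Tris acetate pH 7.5 buffer; luminescence output.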
# ELG1 genotox: induces genotoxicity in HEK293T cells with luciferase-tagged ELG1. HEK293T ELG1-luciferase reporter, luminescence, 16 h. Potency, µM (highest dose often 46 µM), for inactives: top-dose activity change, positive = activation, actives largely listed as activators. 330,000 compounds, 1.3% hits. AID 504466; further: % of control where 0% means no effect; nearly all actives have a fitted effect of over 60% in size
#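 16 hr compound incubation (37 °C, 5% CO2) of HEK293T cells carrying luciferase-tagged ELG1; luciferase then measured by ONE-Glo luminescence after 30 min at RT.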
# Rab9 promoter act: Rab9 promoter activation; Huh7 Rab9 promoter-luciferase reporter, luminescence, 24 h; AID 485297; Potency, µM (doses to about 9.22 µM), without a hit: top-dose activation, negative = inhibition, most hits filed as activators; 320,000 compounds, 2.8% hits; further: % of control where 0% means no effect; nearly all actives have a fitted effect of over 60% in size
#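 Huh7 cells stably carrying a Rab9 promoter-luciferase reporter, 1500 cells per well in OP-MEM I with 10% FBS, treated with compound 24 hours at 37C. Luciferase activity read by luminescence after 10 minutes with Amplite reagent.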
# NPC1 prom act: NPC1 promoter activation. 320,000 compounds, 2.4% hits. Potency, µM (series often up to 9.22 µM), for the others: at the highest dose activation, hits mostly activators. Huh7 NPC1 promoter luciferase reporter, 24 h; further: % of control where 0% means no effect; nearly all actives have a fitted effect of over 60% in size
#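 Stable NPC1-promoter luciferase Huh7 line; cpd (DMSO) 24 h, 37 °C, 5% CO2; Amplite luciferase reagent 10 min RT; luminescence readout. qHTS format.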
# SMN2 splice enh: enhancers of SMN2 splice variant expression; HEK293 SMN2-luciferase splicing reporter, luminescence, 30-36 h; AID 1458; Potency, µM (series often up to 46.1 µM), for the others: top-dose activity change, positive = activation, actives largely listed as activators; 210,000 compounds, 2.8% hits; further: % of control where 0% means no effect; nearly all actives have a fitted effect of over 55% in size
#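 qHTS luciferase splicing reporter: luminescence rises when SMN2 exon 7 is included in transfected HEK293 cells. Compound exposure lasted 30-36 h at 37C, with 4.5 mM final sodium butyrate as control, followed by a ONE-Glo read.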
# KinaseGlo FLuc: counter-screen: inhibitors of Kinase-Glo firefly luciferase. Q27757. Kinase-Glo luciferase, ATP luminescence, 8 min. Potency, µM (doses to about 38.3 µM), without a hit: at the top dose activity change, negative = inhibition, usual class: inhibitors. 200,000 compounds, 0.28% hits; further: on the % scale 0 is the no-effect control and ±100 the full control effect; nearly all actives have a fitted effect of over 60% in size
#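 Kinase-Glo luciferase light output from ATP and luciferin was measured with 10 uM ATP, within the enzyme's linear range. Buffer: 50 mM imidazole pH 7.2, 50 mM KCl, 7 mM MgCl2, 0.01% Tween 20, 0.05% BSA; luminescence read after 8 min at ambient temperature.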
# Starred values were filed as active, the others as inactive; ? = inconclusive; . = no result shown; [ ] = remark or other dose. Rows were chosen to be rich in hits. Some 7.4% of all compounds tested hit in one or more screens of this group. The call rests on the fitted dose curve; in most records, active means well fitted curve in the direction sought with a large enough effect; inconclusive means small, poorly fitted or top-dose-only effect, or another doubt; inactive means no such curve, though single readings can be large; an effect the other way counts as inactive or inconclusive. Potency means the concentration at half of the fitted maximal effect.
SMILES,FLuc counter,ELG1 genotox,Rab9 promoter act,NPC1 prom act,SMN2 splice enh,KinaseGlo FLuc
O=c1c2ccccc2nnn1CSc1ccccc1F,2.7µM*,?,0.89µM*,1.3µM*,10µM*,-10%
COc1ccc(Cl)cc1NC(=O)CSc1nnc2[nH]c(=O)cc(C)n12,5%,.,.,.,.,.
CC(C(Sc1ccccc1N)c1ccccc1)[N+](=O)[O-] (stereo unspecified),9.5µM*,?,-3%,-14%,.,.
C=CCN1C(=O)/C(=C\C(C)=C\c2ccccc2)SC1=S,8.5µM*,?,1%,14%,.,.
CC1CCN(C(=O)CCCOc2cc(=O)n(C)c3ccccc23)CC1,-2%,18µM*,-5%,-3%,?,-1%
Cc1c(C(=O)NCc2cccnc2)sc2nc(-c3ccccc3)cn12,24µM*,?,?,23%,.,.
COc1cccc(-c2ncc3ccccn23)c1,8.5µM*,?,2.8µM*,4µM*,14µM*,-14%
Cc1ccc2c(CC(=O)N3CCc4ccccc43)coc2c1,4.3µM*,?,4µM*,3.5µM*,14µM*,9%
COc1ccc(/C=N/NC(=O)Cc2cccs2)cc1,17µM*,?,?,?,.,.
CC(C)Cc1csc(NC(=O)c2ccccc2Cl)c1C(=O)O,?,-7%,-2%,-1%,-3%,3%
Cc1cc(=O)oc(C)c1C(=O)OCC(=O)c1ccc(Cl)cc1,12µM*,5%,27%,18%,-14%,-3%
COc1cc(OC)cc(C(=O)Nc2ccc3c(c2)OCCO3)c1,3µM*,?,3.2µM*,4µM*,10µM*,.
CSc1nc2nc(-c3ccccc3)cc(=O)n2[nH]1,6.7µM*,?,1%,19%,?,-13%
CCCOc1cccc(C(=O)Nc2ccc(-c3nc4ccccc4o3)cc2)c1,3%,.,.,.,28%,.
O=C(O)CCC(=O)NNC(=O)c1ccc(-c2ccccc2)cc1,19µM*,2%,1%,-1%,26%,-3%
O=C(NCCSc1c(-c2ccc(Br)cc2)[nH]c2ccccc12)c1ccc(S(=O)(=O)N2CCOCC2)cc1,0%,.,.,.,-12%,.
CCSc1nnc(NC(=O)Nc2cccc(C)c2)s1,11µM*,-9%,?,?,.,.
CC(C)n1nnc(-c2ccc(OCc3ccccc3F)cc2)n1,6µM*,?,1.6µM*,2.8µM*,.,.
Cc1cc2nn(-c3ccc(F)cc3)nc2cc1NC(=O)c1cc(Cl)ccc1Cl,-6%,.,.,.,18%,.
COc1ccc(Cc2c(C)nn(-c3nc(C)c(C(=O)Nc4ccc(C)cc4C)s3)c2C)cc1,-9%,.,.,.,.,.
COc1cccc(OC)c1C(=O)Nc1cccc(-c2cn3ccsc3n2)c1,24µM*,.,.,.,.,.
COC(=O)c1ccc(COc2ccc(C=O)cc2)o1,-15%,2%,-3%,2%,.,.
NS(=O)(=O)c1ccc(NC(=O)COC(=O)COc2cccc(C(F)(F)F)c2)cc1,13µM*,0%,-4%,-7%,.,.
COc1ccc(-c2cc(C(=O)NCCCN3CCCC3=O)c3ccccc3n2)cc1,12µM*,-6%,-4%,-2%,.,.
CC(=O)Nc1ccc(-c2cc(N)n(-c3ccccc3)n2)cc1,9.5µM*,?,3.2µM*,2.2µM*,.,.
COc1ccc(-c2nc3c(c4c2C[C@H](c2ccccc2)OC4)CN(S(=O)(=O)c2ccc(C)cc2)CC3)c(C)c1,.,.,.,.,-4%[9.22 µM],-4%[7.66 µM]
O=C(Nc1ccc2oc(-c3ccc4ccccc4c3)nc2c1)c1cc(Cl)ccc1Cl,1%,.,.,.,-6%,.
CCOC(=O)c1ccc(NC(=O)C(CC)Sc2nc3ncccc3o2)cc1 (stereo unspecified),-15%,.,.,.,.,.
